PfHsp90 yeast 2: reduces growth (ATP signal) of yeast expressing P. falciparum Hsp90; S. cerevisiae expressing PfHsp90, BacTiter-Glo ATP, 48 h; yeast lacking PDR1 and PDR3 efflux regulators; inhibition, % at 9.4 µM; hit rate 0.32% among 310,000; AID 504621;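 active means every replicate shows inhibition above about 80%, whatever the replicate mean, limit read from the data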
tim10-1 inh: tim10-1 yeast growth inhibition | S. cerevisiae tim10-1 ts strain growth, BacTiter-Glo, 24 h | inhibition, % at 20 µM | hit rate 2.2% among 330,000 | AID 463190;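 active means inhibition of at least 40%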;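 further: mutant grown at 25 °C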
tim23-1 inh: tim23-1 yeast growth inhibition. S. cerevisiae tim23-1 growth, BacTiter-Glo luminescence, 24 h. inhibition, % at 20 µM. hit rate 1.3% among 330,000;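 active means growth inhibition of the mutant yeast at or above 50%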;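 further: temperature-sensitive mutant grown at 25 °C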
Mot1-301 SUMO: inhibitors of SUMOylation pathway: yeast Mot1-301 growth rescue | S. cerevisiae Mot1-301 growth rescue, ATP luminescence, 38.5C; percent above DMSO median, 100 means doubled | growth rescue, % at 18.8 µM | hit rate 1% among 320,000;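 active means every valid replicate shows activation above 250% relative to neutral control wells; inactive means the rest, any valid replicate at or below 250%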
TIM10 inh: inhibits growth of TIM10 yeast strain; S. cerevisiae TIM10 strain growth, BacTiter-Glo luminescence, 24 h; inhibition, % at 10 µM; hit rate 1.4% among 330,000;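 active means inhibition of 40% or more at the single tested concentration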;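 further: wild-type TIM10 isogenic control strain grown at permissive 25 °C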
TIM10 conf: TIM10 yeast growth inhibition, confirmed. shares compounds with TIM10 inh. S. cerevisiae tim10 strain growth, BacTiter-Glo luminescence, 24 h. inhibition, % at 10 µM. hit rate 63% among 4,600;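 active means inhibition of yeast growth at or above a set limit in either of two replicates at 10 µM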; further: this counterscreen used the strain with wild-type TIM10
tim23-1 confirm: confirmation of tim23-1 mutant yeast growth inhibitors; inhibition, % at 20 µM; shares compounds with tim23-1 inh; hit rate 83% among 4,400; AID 463218; S. cerevisiae tim23-1 growth, BacTiter-Glo luminescence, 24 h;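 active means inhibition above about 39% in either of two replicate wells at 20 µM, limit read from the data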;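 further: temperature-sensitive tim23-1 mutant grown at 25 °C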
A number is an active result; n = inactive; x = no result given. Only some compounds are listed: those with a hit (about 4.4% of all), similar ones and a draw of the others.

SMILES | PfHsp90 yeast 2 | tim10-1 inh | tim23-1 inh | Mot1-301 SUMO | TIM10 inh | TIM10 conf | tim23-1 confirm
CCN1CCN(c2ccc(S(=O)(=O)N3CCCCC3)cc2N)CC1 | n | n | n | n | n | x | x
Cc1ccsc1/C=N/NC(=O)c1ccc2c(c1)OCCO2 | n | n | 56 | n | 49 | 52 | 72
CNC(=S)N/N=C/c1cn(Cc2ccc(F)cc2)c2ccccc12 | n | n | 51 | n | 40 | 49 | 39
O=C1/C(=C/c2cccs2)Cc2ccccc21 | n | n | 51 | n | 48 | n | 70
Oc1c(Br)cc(Br)cc1CNc1ccc(F)cc1 | n | n | n | n | n | x | x
Cc1ccc(C(=O)O/N=C(\N)Cc2ccc([N+](=O)[O-])cc2)c(Cl)c1 | n | n | 88 | n | 89 | 96 | 65
CCN(CC)C(=S)NC(=O)c1ccc(Cl)cc1Cl | n | n | n | n | n | x | x
CCN1CCN(c2nnc(-c3ccccc3)c3ccccc23)CC1 | n | n | n | n | n | x | x
CCOC(=O)Nc1ccc2nc(N3CCCCCC3)sc2c1 | n | n | 50 | n | 40 | 40 | n
O=C1Nc2ccc(Br)cc2/C1=C/C(=O)c1ccc2c(c1)OCO2 | 106 | n | 73 | n | 53 | 64 | n
Cc1ccc(S(=O)(=O)N2CCN(C(=O)COC(=O)c3cccc(Cl)c3)CC2)c(C)c1 | n | n | n | n | n | x | x
O=C(N/N=C/C(Br)=C\c1ccccc1)c1cccs1 | x | n | 71 | 299 | 44 | 40 | 69
COCCC(=O)NC12CC3CC(CC(C3)C1)C2 | x | n | n | n | n | x | x
CCOc1ccc(/C=N/NC(=O)Cc2ccccc2)cc1CN1CC2CC(C1)c1cccc(=O)n1C2 (stereo unspecified) | n | n | n | n | n | x | x
CCOC(=O)[C@@H]1[C@H]2COc3cc(OC)ccc3[C@H]2N2C(=O)N(c3ccc(C)cc3)C(=O)[C@]12C | n | n | n | n | n | x | x
N/C(Cc1ccc([N+](=O)[O-])cc1)=N\OC(=O)c1ccc(Br)cc1 | n | n | 83 | n | 92 | 94 | n
CC(C)c1ccc2c(c1)C1(NN=C(c3ccccc3)S1)C(=O)N2 (stereo unspecified) | n | n | 50 | n | 51 | 40 | 54
COc1ccccc1C(=O)N1CCN(c2ccccn2)CC1 | n | n | n | n | n | x | x
CC(=O)N/N=C(\N)c1nonc1N | x | n | n | n | n | x | x
CCn1c(SCC(=O)Nc2ccc(Br)cn2)nnc1C1CC1 | n | n | n | n | n | x | x
Cc1ccc(/C=N/NC(=O)c2ccc3c(c2)OCCO3)s1 | n | n | 59 | n | 44 | n | 65
CC(C)C(NC(=O)C1CCCCC1)C(=O)NCc1ccccn1 (stereo unspecified) | n | n | n | n | n | x | x
CCN(CC)CCN1C(=O)/C(=C\c2ccc(Cl)c([N+](=O)[O-])c2)SC1=Nc1ccc(OC)cc1 | n | n | 66 | n | 41 | 35 | 57
CCOC(=O)N1CCC(N2CCN(S(=O)(=O)c3ccc([N+](=O)[O-])cc3)CC2)CC1 | n | n | n | n | n | x | x
CCC(C)c1ccc(NC(=O)c2[nH]c(C)c(C(C)=O)c2C)cc1 (stereo unspecified) | n | n | 53 | n | 43 | n | 52
SMILES | PfHsp90 yeast 2 | tim10-1 inh | tim23-1 inh | Mot1-301 SUMO | TIM10 inh | TIM10 conf | tim23-1 confirm
O=C(Nc1cccc(Br)c1)c1ccn[nH]1 | n | n | 57 | n | 59 | 41 | 60
O=C1c2ccccc2C(=O)c2c1ncn2-c1ccccc1 | n | n | n | n | 46 | n | 45
CCN(CC)c1ccc(/C=N/NC(=O)c2ccco2)c(O)c1 | n | n | 75 | n | 54 | 61 | 77
N#C/C(=C\c1ccccc1)C(=O)N1CCN(c2ccccc2F)CC1 | n | n | 66 | n | 47 | 44 | 48
CC#CC(=O)NCC1(N(C)Cc2ccccc2)Cc2ccccc2C1 | n | n | n | n | n | x | x
CCCCCCCCCCCCCCCC[n+]1ccc(/C=N/O)cc1 | 106 | n | 51 | n | 50 | n | 49
Cc1cc(C2CCCCC2)n(O)c(=O)c1 | 109 | n | 66 | n | 59 | 62 | 53
C=CCOc1ccccc1CN1CCCN(C)CC1 | n | n | n | n | n | x | x
Cc1ccc(/C=N/NC(=O)c2ccc3ccccc3c2)s1 | n | n | 68 | n | 41 | 32 | 73

Screens from PubChem BioAssay.
